Screening results (PubChem BioAssay)
A selection: hits, their analogues and other compounds. The true share with any hit is near 2.3%.
MCL1 BIM primary: inhibitors of human MCL1 binding to BIM-BH3 peptide | GST-MCL1 / FITC-Bim-BH3 fluorescence polarization | inhibition, % at 10.9 µM | 320,000 tested, 0.68% active | AID 2057;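 active = inhibition above the mean inhibition of all tested compounds plus 3 SD, set per campaign, cut at about 40% in these data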;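 also: 0% = DMSO wells and 100% = unlabeled Bim-BH3 peptide control; higher means more loss of mP so more displacement of Bim peptide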
Mcl1-Noxa inh: disrupts binding of human Mcl-1 to Noxa peptide | TR-FRET Mcl-1/Noxa peptide binding, 2 h | inhibition, % at 21.7 µM | 220,000 tested, 1.5% active | AID 1022;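 active = compounds that cut the protein-peptide binding signal by more than 50% relative to plate controls in a single-dose test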;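 also: His-tagged Mcl-1 with rhodamine Noxa BH3 peptide and terbium anti-His antibody; 0% = Mcl-1 plus Noxa peptide wells and 100% = peptide-only wells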
Mcl-1 Bim block: disrupts Bim peptide binding to human Mcl-1; inhibition, % at 10 µM; Bead-based flow cytometry, Bim peptide-Mcl-1 binding; Q07820; 190,000 tested, 0.1% active; in the data active = inhibition above about 40%;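 also: 0% = no compound tracer wells and 100% = peptide blocker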
Bcl-xL primary: blocks human Bcl-xL binding to Bim BH3 peptide; AID 2129; GST-Bcl-xL / FITC-Bim BH3 peptide fluorescence polarization; 320,000 tested, 0.7% active; inhibition, % at 10.9 µM; Q07817;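 active = inhibition above the mean of all tested compounds plus 3 SD, cutoff set per campaign, cut at about 30% in these data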;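 also: 0% = DMSO wells and 100% = unlabeled Bim-BH3 peptide competitor; inhibitors lower millipolarization by displacing the labeled peptide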
Target sequence (Q07817 whole entry, looked up): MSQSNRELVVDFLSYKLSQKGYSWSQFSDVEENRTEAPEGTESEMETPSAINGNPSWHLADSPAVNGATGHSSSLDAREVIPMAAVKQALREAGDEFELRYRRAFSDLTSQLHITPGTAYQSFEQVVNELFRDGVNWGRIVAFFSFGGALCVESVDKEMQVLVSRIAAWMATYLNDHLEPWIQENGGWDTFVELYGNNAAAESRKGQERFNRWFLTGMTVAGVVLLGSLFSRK
GLD-1 RNA inh: GLD-1-TGE RNA interaction inhibition (C. elegans). Q17339. purified GLD-1 + fluorescein TGE RNA, fluorescence polarization. inhibition, % at 5.96 µM. 320,000 tested, 0.44% active;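 active = percent inhibition above a per-plate cutoff, the plate mean of test compounds plus 3 SD, cut at about 30% in these data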;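 also: 0% = DMSO wells with GLD-1 and probe and 100% = wells lacking GLD-1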
Target sequence (Q17339 whole entry, looked up): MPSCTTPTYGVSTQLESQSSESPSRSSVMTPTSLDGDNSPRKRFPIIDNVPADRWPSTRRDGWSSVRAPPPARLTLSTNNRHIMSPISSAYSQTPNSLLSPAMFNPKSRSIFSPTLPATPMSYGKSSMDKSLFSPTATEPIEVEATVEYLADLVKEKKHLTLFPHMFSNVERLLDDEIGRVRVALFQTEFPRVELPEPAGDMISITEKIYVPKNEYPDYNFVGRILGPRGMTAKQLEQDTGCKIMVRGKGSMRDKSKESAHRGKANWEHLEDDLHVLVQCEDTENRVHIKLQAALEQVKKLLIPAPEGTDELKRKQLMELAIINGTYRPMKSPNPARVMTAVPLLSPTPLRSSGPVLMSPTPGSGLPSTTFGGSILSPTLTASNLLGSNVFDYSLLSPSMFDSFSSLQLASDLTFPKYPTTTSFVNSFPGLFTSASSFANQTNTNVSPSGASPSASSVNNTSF
Mcl1 Bid PPI: Mcl-1/Bid interaction inhibition | inhibition, % at 21.7 µM | TR-FRET Mcl-1/Bid-Dy647 peptide binding, 1536-well | Q07820 | 220,000 tested, 0.97% active;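 active = compounds that cut the binding signal by more than half at the single screening dose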;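 also: His-tagged Mcl-1 with europium anti-His antibody binding Bid BH3 peptide; 0% = Mcl-1 plus peptide wells and 100% = peptide-only wells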
* = called active by the depositor; . = no result given.

SMILES	MCL1 BIM primary	Mcl1-Noxa inh	Mcl-1 Bim block	Bcl-xL primary	GLD-1 RNA inh	Mcl1 Bid PPI
Cc1cc(C)c(S(=O)(=O)/N=C2/C=C(Sc3ncn[nH]3)C(=O)c3ccccc32)cc1C	28.8	99.6*	1.0	27.2	6.8	71.9*
Cc1nc(CSc2nc3[nH]ncc3c(=O)n2-c2ccccc2)cs1	-9.4	6.6	-2.0	2.5	-3.8	83.6*
NC1=NC(=O)C2(COC(c3cccnc3)OC2)S1 (centres undefined)	5.5	7.1	0.0	85.7*	5.2	1.0
Oc1[nH]c2ccccc2c1N=Nc1ccccc1	20.6	5.4	.	40.7*	70.3*	-12.0
O=C(CCNS(=O)(=O)c1ccc(Br)cc1)NNC(=O)C1COc2ccccc2O1 (centres undefined)	.	.	.	.	4.9	.
COc1cccc(-c2nc(N3CCN(C)CC3)c3ccccc3n2)c1O	4.2	68.1*	.	4.8	0.9	-54.1
Cc1ccc(-n2c(C)cc3c2CCCC3=O)cc1	33.6	2.0	5.0	30.6*	17.4	-43.8
COc1ccc(C(=O)NCc2nc(C)c(C)s2)cc1OC1CCN(C(C)C)CC1	11.4	.	.	8.7	0.3	.
Brc1ccc(NC2=Nc3ccccc3CC2)cc1	9.1	6.4	1.0	41.0*	-4.8	-14.4
COc1ccc(NC(=O)CN(C)C(=O)c2cc3c(s2)CCCCC3)cc1	-1.1	.	.	2.2	0.2	.
Nc1nc2ccc([N+](=O)[O-])c(N)c2s1	26.3	53.7*	0.0	23.4	-6.0	-53.9
CCN(CC)c1ccc(NC(=O)c2ccccc2OCC(=O)OC)cc1	4.6	81.0*	-3.0	7.6	7.0	-17.8
Cn1c(-c2ccccc2)c(C(=O)CCl)c2ccccc21	.	70.4*	0.0	.	.	-22.5
CC1CN(S(=O)(=O)c2ccccc2)C(C)N1C(=O)N1CCOCC1 (centres undefined)	6.4	.	.	2.0	4.4	.
O=[N+]([O-])c1ccc(Sc2nccn2Cc2ccccc2)c([N+](=O)[O-])c1	-3.8	4.6	-3.0	-3.8	6.9	3.3
CCOC(=O)c1cc(C#N)c(SCC(N)=O)[nH]c1=O	37.8	2.7	.	38.4*	12.8	25.8
CC(C)C(O)(CC#CCN1CCCC1)c1ccccc1 (centres undefined)	10.4	10.1	1.0	7.3	1.2	-19.9
CCn1c(CCNC(=O)c2ccc(OC)cc2)nnc1SCc1ccc(Cl)c(Cl)c1	7.7	19.7	0.0	6.0	5.8	-9.8
O=C(COC(=O)c1ccc[n+]([O-])c1)Nc1ccc([N+](=O)[O-])cc1Cl	.	.	.	.	6.1	.
CC(NC(=O)c1ccc(C#N)cc1)C1CC2CCC1C2 (centres undefined)	-10.8	.	.	-3.2	-3.4	.
C=CC[C@H](CC(=O)NCCO)C(=O)N[C@@H](COC(=O)[C@H](CC=C)CC(=O)OC(C)(C)C)Cc1ccccc1	.	.	.	.	1.9	.
CCOC(=O)c1ccccc1NC(=O)c1ccc2nccnc2c1	6.5	51.0*	-1.0	8.3	-0.7	-44.9
Cc1ccc(C2C(C(=O)c3ccco3)=C(O)C(=O)N2c2ncccn2)cc1 (centres undefined)	5.0	14.5	.	7.2	1.7	-12.2
Cn1cccc1/C=C1\SC(=S)N(NC(=O)c2ccccc2O)C1=O	-84.9	-2.5	.	-50.7	-130.8	-24.5
CS(=O)(=O)c1ccc(Cl)c(NC(=O)COC(=O)CNC(=O)c2sc3ccccc3c2Cl)c1	2.0	.	.	4.4	-1.6	.
SMILES	MCL1 BIM primary	Mcl1-Noxa inh	Mcl-1 Bim block	Bcl-xL primary	GLD-1 RNA inh	Mcl1 Bid PPI
Cc1c(C(=O)OCC(C)C)[nH]c2c1C(=O)CC(c1ccco1)C2 (centres undefined)	1.4	1.7	-1.0	-1.8	2.2	-13.7
O=C(CN1C(=O)NC2(CCCC2)C1=O)NCCc1ccc(F)cc1	.	.	.	.	0.3	.
CC1(C)Oc2ccc3ccc(=O)oc3c2C[C@H]1O	3.5	-7.9	.	3.6	3.0	83.1*
N#Cc1ccccc1NC(=O)COc1ccc2c(c1)OCO2	-3.6	.	.	-4.9	-1.2	.
Cc1cc2c(ncn2Cc2ccccc2)c(N)c1C	6.0	16.9	-2.0	9.3	-3.2	-31.9
Cc1cccc(NC(=O)CN2C(=O)N/C(=C/c3cc(C)n(-c4ccncc4)c3C)C2=O)c1	2.8	36.6	-3.0	-0.2	0.1	81.0*
COc1cc(N2C(=O)C=CC2=O)c(OC)cc1Cl	10.0	58.7*	.	8.0	8.8	21.0
Cc1cc(C=O)c(C)n1-c1cccc(C(=O)O)c1	-2.8	19.5	0.0	1.2	-1.7	-44.6
CCOc1ccccc1-n1c(=O)c2ccccc2c2ccccc2c1=O	-3.3	10.0	6.0	3.5	4.0	54.2*
CN1CCN(c2ccccc2NC(=O)c2ccc(-c3ccc(Cl)cc3Cl)o2)CC1	-3.1	64.6*	1.0	0.4	8.0	-19.0
O=C(CN1CCN(c2ccccn2)CC1)N1c2ccccc2Sc2ccc(C(F)(F)F)cc21	2.9	29.7	0.0	4.1	1.8	41.4
COC(C(=O)N/N=C(\C)c1ccc(O)cc1)c1ccccc1 (centres undefined)	-6.5	.	.	2.6	8.3	.
NC(=O)CSc1nc2scc(-c3ccco3)c2c(=O)n1-c1ccccc1	19.5	54.9*	0.0	11.2	0.8	6.4
CCCC1=C(C(=O)OCC)C(c2ccc(O)cc2)n2ncnc2N1 (centres undefined)	9.7	67.3*	0.0	8.7	1.8	-46.4
Cc1occc1C(=O)NNC(=O)Nc1ccc([N+](=O)[O-])cc1	-7.8	4.0	0.0	-2.3	0.8	82.1*
COc1ccccc1NC(=O)Nc1cccnc1	6.8	14.0	-5.0	9.4	-1.1	-16.4
COc1ccc2[nH]c(O)c(N=NC(=O)Cc3cccs3)c2c1	32.0	61.3*	.	10.2	-4.7	-54.5
CCOc1cc(N2CCOCC2)c(OCC)cc1NC(=O)C1CC(=O)N(c2ccc(C)cc2)C1 (centres undefined)	4.6	.	.	1.9	1.4	.
O=C(CSc1nc2scc(-c3ccco3)c2c(=O)n1-c1ccccc1)NCC1CCCO1 (centres undefined)	2.6	55.6*	-1.0	5.6	-7.0	3.0
Cc1cn(CC2COC(C)(C)O2)c(=O)[nH]c1=O (centres undefined)	5.2	73.1*	-3.0	6.5	6.6	-15.1
CC1(C)CC(NS(=O)(=O)OCC(Cl)(Cl)Cl)c2cc(C#N)ccc2O1 (centres undefined)	-4.2	.	.	-3.2	-0.5	.
Cc1cc(C)c2c(=O)[nH]c(SCC(=O)c3ccc(F)c(C)c3)nc2n1	-3.7	-225.4	-6.0	-2.1	5.3	58.9*
Cc1cc(C(=O)O)c(C)n1-c1ccccc1	1.4	-7.3	-2.0	-0.3	6.4	-11.9
CC1=C(C#N)C(=O)NC(=O)/C1=C/c1ccc(-c2ccc(S(N)(=O)=O)cc2)o1	18.6	87.1*	2.0	18.0	5.6	-37.7
